Screening results as filed in PubChem.
MEP2-GFP yeast: yeast TOR pathway MEP2-GFP modulation; S. cerevisiae MEP2-GFP strain, flow cytometry GFP, 3 h; 100% = DMSO control level; GFP response vs DMSO, % at 10 µM; 330,000 compounds, 0.51% hits;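 active = GFP response versus DMSO above a set limit, roughly screen mean plus 3 SD, cut at about 180% in these data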;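 also: median GFP fluorescence of the barcode-gated MEP2-GFP cells per well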
LAP4-GFP MLPCN: modulators of TOR pathway LAP4-GFP in S. cerevisiae; S. cerevisiae LAP4-GFP multiplex, flow cytometry GFP, 3 h; median GFP as percent of DMSO wells; GFP response vs DMSO, % at 10 µM; 320,000 compounds, 0.34% hits; AID 2023;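 active = GFP response vs DMSO above a set limit, about the screen mean plus 3 SD, cut at about 150% in these data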
AGP1-GFP MLPCN: alters AGP1-GFP fluorescence in TOR pathway yeast screen; GFP response vs DMSO, % at 10 µM; 320,000 compounds, 0.02% hits; S. cerevisiae AGP1-GFP multiplex flow cytometry, 3 h; GFP as percent of DMSO wells;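 active = GFP response relative to DMSO above a set limit, near screen average plus 3 SD, cut at about 150% in these data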;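 also: median GFP channel fluorescence of the gated AGP1 strain per well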
RPL19A-GFP yeast: alters RPL19A-GFP fluorescence in TOR pathway yeast screen; S. cerevisiae RPL19A-GFP strain, flow cytometry, 3 h; active compounds read low; percent response vs DMSO, % at 10 µM; 330,000 compounds, 0.3% hits;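 active = percent response vs DMSO below 50%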;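 also: median channel GFP fluorescence of the barcoded RPL19A-GFP strain; lower means less RPL19A-GFP as with rapamycin TOR inhibition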
CIT2 TOR yeast: yeast TOR pathway CIT2-GFP modulation; GFP response vs DMSO, % at 10 µM; S. cerevisiae CIT2-GFP strain, flow cytometry, 3 h; 100 means same as DMSO wells; 320,000 compounds, 0.065% hits; AID 2029;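 active = GFP response relative to DMSO above a set limit, near the screen mean plus 3 SD, cut at about 150% in these data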;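 also: ratio of well median GFP fluorescence to mean of DMSO wells on the plate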
LAP4 cherry2: second confirmation of modulators of TOR reporter LAP4-GFP in yeast; S. cerevisiae LAP4-GFP strain, flow cytometry GFP, 3 h; 590 compounds, 20% hits; AID 2621; shares compounds with LAP4-GFP MLPCN; GFP response vs DMSO, % at 10 µM;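 active = GFP signal as percent of the solvent control above about 150%, meaning raised reporter expression, limit read from the data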
MEP2 cherry2: yeast MEP2-GFP modulation, second cherry pick; shares compounds with LAP4-GFP MLPCN; S. cerevisiae MEP2-GFP strain, flow cytometry GFP, 3 h; GFP response vs DMSO, % at 10 µM; 590 compounds, 10% hits;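 active = GFP signal above 150% of the solvent control wells, that is a rise of more than half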;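 also: median channel GFP fluorescence of all gated yeast cells per well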
RPL19A GFP CP2: reconfirmed modulator of RPL19A-GFP TOR reporter in yeast. S. cerevisiae RPL19A-GFP strain, flow cytometry GFP, 3 h; active compounds read low; 100% means same as DMSO wells. GFP response vs DMSO, % at 10 µM. 590 compounds, 3% hits. shares compounds with LAP4-GFP MLPCN;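 active = under 65% GFP response relative to DMSO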;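 also: median GFP channel fluorescence per well over the all cells gate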
CIT2 GFP CP2: reconfirmed modulator of CIT2-GFP TOR reporter in yeast; S. cerevisiae CIT2-GFP strain, flow cytometry GFP, 3 h; DMSO control wells read 100%; GFP response vs DMSO, % at 10 µM; 590 compounds, 8% hits; shares compounds with LAP4-GFP MLPCN;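 active = GFP response vs DMSO above about 150%, limit read from the data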;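 also: median green fluorescence per well over all gated yeast cells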
AGP1-GFP pick2: reconfirmed modulator of AGP1-GFP TOR reporter in yeast. shares compounds with LAP4-GFP MLPCN. percent response vs DMSO, % at 10 µM. 590 tested, under 10 active. S. cerevisiae AGP1-GFP strain, flow cytometry GFP, 3 h;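 active = over 150 percent of DMSO response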;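 also: median GFP channel fluorescence over all cells without mother daughter split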
s288c autofluor: compound is autofluorescent in yeast s288c cells; fluorescence change (kMESF span) at 33 µM; shares compounds with LAP4-GFP MLPCN; 610 tested, under 10 active; AID 2757; S. cerevisiae s288c, 520 nm autofluorescence, flow cytometry, 3 h; active compounds read high; zero means same as solvent-only cells;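 active = fluorescence span over the dose series, or activity score, above about 33, limit read from the data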
Yeast autofl DR: counter-screen for autofluorescence of TOR hits in yeast s288c; S. cerevisiae s288c parental, compound autofluorescence, flow cytometry, 3 h; shares compounds with LAP4-GFP MLPCN; fluorescence change (span) at 33 µM; 110 tested, under 10 active;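 active = fluorescence change span, or the activity score built from it, above 25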
TORC1 bypass gr: wildtype yeast growth loss with TORC1 bypass cells unaffected; S. cerevisiae BY4741 spot growth rating, 48-72 h; active compounds read low; AID 504456; growth rating (0-3) at 30 µM; shares compounds with LAP4-GFP MLPCN; 120 tested, under 10 active;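 active = growth rating at most 1 for wild type yeast while the TORC1 bypass strain still grows fully, rated 3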
Of the large screens only hits and unclear results are named; the others gave an inactive call (follow-up assays come after a bar, where shown). Rows were chosen to be rich in hits. Some 0.93% of all compounds tested hit in one or more screens of this group.

Cc1csc(Nc2cccc3ccccc23)n1	none
CCCNc1nc(C)cc(-c2cc(C(=O)NC3CCCC3)on2)n1	LAP4-GFP MLPCN 155.7 | LAP4 cherry2 inactive | MEP2 cherry2 inactive | RPL19A GFP CP2 inactive | CIT2 GFP CP2 inactive | AGP1-GFP pick2 inactive
Nc1nc(Nc2cccc(F)c2)nc(NCCO)c1[N+](=O)[O-]	none
O=c1oc2cc(Oc3c([N+](=O)[O-])cc(C(F)(F)F)cc3[N+](=O)[O-])ccc2c2c1CCCC2	LAP4-GFP MLPCN 294 | s288c autofluor inactive
C[C@H]1CN([C@@H](C)CO)C(=O)Cc2cc(NC(=O)CCC(F)(F)F)ccc2O[C@H]1CN(C)S(=O)(=O)c1ccc(Cl)cc1	none
Nc1cc(Nc2cccc(F)c2)nc(NCc2ccccc2)n1	none (no result: MEP2-GFP yeast, LAP4-GFP MLPCN, AGP1-GFP MLPCN, RPL19A-GFP yeast, CIT2 TOR yeast) | Yeast autofl DR inactive | TORC1 bypass gr inactive
Cc1ccsc1C(=O)OCC(=O)NCc1ccccc1	none
CC(NC(=O)c1ccccc1F)C12CC3CC(CC(C3)C1)C2 (stereo not given)	LAP4-GFP MLPCN 158 | LAP4 cherry2 inactive | MEP2 cherry2 inactive | RPL19A GFP CP2 inactive | CIT2 GFP CP2 inactive | AGP1-GFP pick2 inactive
Nc1nc(Nc2cccc(F)c2)nc(Nc2cccc(F)c2)c1[N+](=O)[O-]	none (no result: MEP2-GFP yeast, LAP4-GFP MLPCN, AGP1-GFP MLPCN, RPL19A-GFP yeast, CIT2 TOR yeast) | Yeast autofl DR inactive | TORC1 bypass gr inactive
CNC(=O)c1cc(C(=O)c2ccc(F)cc2C(F)(F)F)c[nH]1	none
CCCCC(CC)CN=C(N)NC(N)=NCCCCCCN=C(N)NC(N)=NCC(CC)CCCC (stereo not given)	LAP4-GFP MLPCN 160 | LAP4 cherry2 inactive | MEP2 cherry2 inactive | RPL19A GFP CP2 inactive | CIT2 GFP CP2 inactive | AGP1-GFP pick2 inactive
COc1cccc(N2CCN(c3ccc4nnc(CCC(=O)Nc5ccccc5OC)n4n3)CC2)c1	none
O=C(O)c1ccc(NCc2cccc(Br)c2)cc1	LAP4-GFP MLPCN 159 | LAP4 cherry2 inactive | MEP2 cherry2 inactive | RPL19A GFP CP2 inactive | CIT2 GFP CP2 inactive | AGP1-GFP pick2 inactive
Cc1ccc(O)c(N=Nc2nccs2)c1	LAP4-GFP MLPCN 171 | LAP4 cherry2 227 | MEP2 cherry2 inactive | RPL19A GFP CP2 inactive | CIT2 GFP CP2 inactive | AGP1-GFP pick2 inactive | s288c autofluor inactive
CC(=O)NC(=S)NNC(=O)CCc1ccccc1	none
O=S(=O)(c1ccccc1)N(Cc1ccccn1)Cc1ccccn1	none
COc1cccc(C(=O)Nn2cnnc2)c1	none
COc1cc(NC(=O)c2cccc(C)c2)ccc1NC(=O)c1cc2ccccc2o1	none | s288c autofluor inactive
Nc1nc(NCc2ccccc2)nc(Nc2cccc(F)c2)c1[N+](=O)[O-]	none | Yeast autofl DR inactive | TORC1 bypass gr inactive
Nc1nc(NCCc2ccccc2)nc(NCc2ccccc2)c1[N+](=O)[O-]	none
